# BAZ2B block: blocks human BAZ2B | AlphaScreen BAZ2B-H3K14Ac peptide displacement | Q9UIF8 | 360,000 tested, 4.4% active | Potency, µM (titrated, usually from 114 µM), inactives show at the top dose activity change, negative = inhibition, actives largely listed as inhibitors; note: % is set by controls: 0 for no effect and ±100 for the full control effect; nearly all actives have a fitted effect of over 60% in size
#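 BAZ2B (50 nM) with biotin-H3(5-23)K14Ac peptide (50 nM) in PBS pH 7.4, 0.01% Tween-20, preformed 30 min, then compound 30 min at room temperature; top concentration 110uM. AlphaScreen streptavidin donor/nickel chelate acceptor beads (10 ug/mL final), 20 min dark, signal read.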
# PLK1 PBD block: PLK1 (human) polo-box domain binding inhibition. Plk1 PBD binding of FITC phosphopeptide, fluorescence polarization. Potency, µM, inactives show max response, negative = inhibition, actives largely listed as inhibitors. 360,000 tested, 2.8% active. AID 720504; note: series mostly up to about 57 µM; % is set by controls: 0 for no effect and ±100 for the full control effect; nearly all actives have a fitted effect of over 65% in size
# G9a block: inhibitors of human histone lysine methyltransferase G9a; Potency, µM (titrated, usually from 102 µM), without a hit: top-dose activity, negative = inhibition, usual class: inhibitors; Q96KQ7; AID 504332; G9a H3K9 monomethylation, AlphaScreen, 2 h; 350,000 tested, 8.8% active; note: % is set by controls: 0 for no effect and ±100 for the full control effect; nearly all actives have a fitted effect of over 75% in size
#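 Step 1: enzyme (final 20 nM) with compound, 15 min RT. Step 2: substrate peptide 500 nM and SAM 20 uM, 2 h RT. Step 3: anti-H3K9me1 antibody and AlphaScreen beads, 10 min, then plate read.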
# HP1b binding inh: HP1-beta chromodomain-methylated histone interaction inhibition | P83916 | AlphaScreen HP1-beta / biotin-H3K9me3 peptide binding | Potency, µM (series often up to 114 µM), without a hit: at the highest dose activity change, negative = inhibition, hits mostly inhibitors | 390,000 tested, 0.56% active; note: nearly all actives have a fitted effect of over 70% in size
#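 HP1-beta protein (50 nM final) preincubated 30 min at room temperature with biotinylated H3(1-18)K9me3 peptide (50 nM) in PBS pH 7.4, 0.01% Tween-20, then compound added for 30 min. AlphaScreen streptavidin donor/nickel chelate acceptor beads (10 ug/mL final), 30 min dark, luminescence read.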
# VDR inhibitor: inhibitors of human vitamin D receptor. VDR-SRC2-3 peptide fluorescence polarization, 2 h. Potency, µM, for inactives: max response, negative = inhibition, usual class: inhibitors. 400,000 tested, 0.93% active; note: % is set by controls: 0 for no effect and ±100 for the full control effect
# Target sequence (P11473 whole entry, looked up): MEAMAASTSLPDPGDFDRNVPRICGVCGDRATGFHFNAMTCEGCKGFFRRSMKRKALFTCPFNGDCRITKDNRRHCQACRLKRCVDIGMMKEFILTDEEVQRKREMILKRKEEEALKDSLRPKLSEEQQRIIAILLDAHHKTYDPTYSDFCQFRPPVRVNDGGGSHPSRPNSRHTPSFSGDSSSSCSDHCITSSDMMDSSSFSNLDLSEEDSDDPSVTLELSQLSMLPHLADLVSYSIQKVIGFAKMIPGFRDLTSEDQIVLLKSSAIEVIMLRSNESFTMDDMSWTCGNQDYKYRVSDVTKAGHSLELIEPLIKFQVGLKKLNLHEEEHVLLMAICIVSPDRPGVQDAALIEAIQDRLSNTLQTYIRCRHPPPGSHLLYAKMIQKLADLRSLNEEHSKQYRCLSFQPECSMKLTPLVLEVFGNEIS
#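 FP read-out; VDR + SRC2-3 coactivator peptide; 23 nl compound by pintool; 2 h RT incubation; reagents held at 4 deg C, protected from light.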
# JMJD2A Tudor inh: blocks the human JMJD2A Tudor domain. O75164. AlphaScreen JMJD2A-Tudor / H3K4me3 peptide binding. Potency, µM (doses to about 114 µM), for the others: at the highest dose activity change, negative = inhibition, usual class: inhibitors. 390,000 tested, 4.4% active. AID 504339; note: % is set by controls: 0 for no effect and ±100 for the full control effect; nearly all actives have a fitted effect of over 50% in size
# Starred values were filed as active, the others as inactive; ? = inconclusive; . = no result shown; [ ] = another dose, or the depositor's remark. The list is not random: actives were taken first. Their share in the collection is about 11%. Calls come from the whole dose curve; as a rule, active = well fitted curve in the direction sought with a large enough effect; inconclusive = small, poorly fitted or top-dose-only effect, or another doubt; inactive = no such curve, though single readings can be large; an effect the other way counts as inactive or inconclusive. Potency is the fitted concentration of half-maximal effect.
SMILES,BAZ2B block,PLK1 PBD block,G9a block,HP1b binding inh,VDR inhibitor,JMJD2A Tudor inh
CC(=O)NC(c1cccs1)c1cc([N+](=O)[O-])c2cccnc2c1O (stereo not drawn),3.98µM*,-12.9%,7.94µM*,10.1%,1.3%,35.5µM*
O=C(COC(=O)c1ccco1)NCCc1ccc(Cl)cc1,-2.4%,2.2%,-4.7%[12.7 µM],38.2%,-37.4%,8.1%
O=c1cc(CO)oc(CN2CCN(CCO)CC2)c1O,-30.3%,-8.2%,?,-2.4%,5.2%,2.82µM*
CCOC(=O)CN1C(=O)CC(c2ccccc2)C1=O (stereo not drawn),-4.5%,-4.7%,-9.3%,53.8%,1.6%,-7.7%
Cc1ccc(NC(=O)CS(=O)CC(=O)N(c2ccccc2F)C(C)C(=O)NC2CCCC2)cc1 (stereo not drawn),3.7%,-3.1%,-28.2%,35.0%,7.9%,8.1%
COc1ccccc1-c1ccc(/C=C2/C=C(C)OC2=O)o1,?,?,15.8µM*,-13.0%,?,?
COc1cccc2c1C(=O)C=C(C)C2=O,-6.7%,-7.1%,-8.0%[59 µM],15.4%,39.8µM*,-8.7%
Cn1nccc1C(=O)Nc1ccc(OC(=O)c2ccnn2C)cc1,-5.6%,-11.5%,1.58µM*,32.0%,16.3%,-8.0%
Brc1ccc(-c2nc3ncccn3c2Nc2ccc3c(c2)OCCO3)o1,50.1µM*,-6.3%,?,-4.8%,0.2%,?
Cc1[nH]c(=O)[nH]c1C(=O)CCCCC(=O)O,0.891µM*,-4.1%,1.58µM*,-96.5%,4.1%,0.891µM*
Cc1cc(NC(=O)CSc2nnc(C)n2-c2ccccc2C)no1,-15.8%,-14.9%,0.9%,8.4%,-5.4%,-16.6%
COC(=O)c1ccc2c(=O)n(-c3ccccc3)c(SCN3C(=O)c4ccccc4C3=O)nc2c1,-1.3%,0.9%,28.2µM*,49.5%,7.0%,2.7%
O=NCc1ccc([N+](=O)[O-])o1,.,.,21.2%[59 µM],.,-1.1%,.
CSc1ccc(S(=O)(=O)NCC(=O)OCC(=O)N(C)Cc2ccccc2)cc1[N+](=O)[O-],-25.0%,-7.3%,-23.8%[12.7 µM],-13.8%,-12.7%,-11.7%
O=S(=O)(c1ccc2c(c1)OCCO2)N1CCN(S(=O)(=O)c2ccccc2Cl)CC1,.,.,.,.,.,-10.3%
COCCN(C(=O)c1cc2c(s1)CCC2)c1c(N)n(CC(C)C)c(=O)[nH]c1=O,56.2µM*,-25.7%,-45.1%[12.7 µM],20.3%,7.3%,?
COc1cc(C(=O)NC(=S)Nc2ccc(Cl)cn2)cc(OC)c1OC,-9.3%,23.8µM*,4.5%,-0.7%,?,15.8µM*
Cc1ccccc1-n1nc2c(c1NC(=O)c1cc3ccccc3o1)CS(=O)(=O)C2,-2.7%,-12.6%,44.7µM*,14.7%,-1.6%,-21.9%
CN(C)/N=C/c1ccc(P(c2ccc(/C=N/N(C)C)o2)c2ccc(/C=N/N(C)C)o2)o1,22.4µM*,-2.1%,35.5µM*,?,3.0%,17.8µM*
Cc1cc(C)c(NC(=O)COC(=O)Cc2ccsc2)c(C)c1,1.3%,26.7µM*,15.4%,-2.1%,-15.1%,-14.8%
CSCCC(NC(=O)c1ccccc1)C(=O)N1CC(C)OC(C)C1 (stereo not drawn),9.5%,4.9%,11.9%[59 µM],36.6%,9.4%,8.4%
Cc1ccc(-c2ccc(/C=N/NC(=S)Nc3ccccc3)o2)cc1[N+](=O)[O-],?,-7.9%,-23.2%,-27.6%,16.1%,?
CC(=O)Oc1ccc2c(=O)c(-c3ccccc3)coc2c1,-22.7%,-14.5%,7.8%,0.2%,-17.9%,-9.3%
Cc1ccc(NC(=O)CN(C)C(C)C(=O)Nc2ccc(S(=O)(=O)N3CCCC3)cc2)cc1 (stereo not drawn),3.4%,3.5%,2.8%[2.33 µM],25.6%,7.3%,-13.8%
COc1cc(CNC(=O)C2CC2)ccc1OCc1ccccc1,-15.1%,-5.7%,25.1%,13.7%,-1.3%,-17.8%
COC1OC(COC(=O)c2ccccc2)C(OC(=O)c2ccccc2)C1OC(=O)c1ccccc1 (stereo not drawn),12.4%,-6.7%,6.4%[2.33 µM],39.5%,18.4%,5.4%
O=C(NNC(=O)c1ccc(Br)s1)c1cccc(Cl)c1,-2.2%,-20.0%,-6.0%[12.7 µM],17.9%,-12.9%,-16.5%

# Screening results: PubChem, National Center for Advancing Translational Sciences (NCATS)
